Measured values taken from the supplement of paper PMC3334620.
The full ranking holds about 33,000 sequences; the median of “E-score (-0.5 to 0.5)” is about -8e-05, and the highest 2% start at about 0.23. The list comes from a sample in which the highest values are over-represented; it also holds similar and randomly drawn sequences.

biological target: T1, Nrg2 (UniProt P38082); assay: PBM E-score (8-mer binding enrichment) (E-score (-0.5 to 0.5)); higher = stronger / more preferred TF binding; conditions: protein concentration: 100 nM; construct: GST-full length
T1 sequence: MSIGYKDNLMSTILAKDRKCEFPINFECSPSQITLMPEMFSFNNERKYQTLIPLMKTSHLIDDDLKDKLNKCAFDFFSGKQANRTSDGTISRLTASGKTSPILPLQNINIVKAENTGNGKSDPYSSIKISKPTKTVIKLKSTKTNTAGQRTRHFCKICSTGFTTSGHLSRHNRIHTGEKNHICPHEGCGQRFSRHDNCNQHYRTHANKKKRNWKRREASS
Protocol: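 Universal 'all 10-mer' protein binding microarrays (Agilent AMADID 015681) probed with GST-tagged S. cerevisiae TFs (full-length or DBD) made by in vitro transcription/translation (PURExpress), about 100-200 nM. Bound TF was detected with fluorescent anti-GST. Each ungapped 8-mer (which stands for itself and its reverse complement) is scored by the PBM enrichment score (E-score), a modified Wilcoxon-Mann-Whitney statistic from -0.5 to +0.5, computed with the Universal PBM Analysis Suite. Scale: above 0.35 generally sequence-specific binding.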

Sequence	PBM E-score
CAGGCGCC	0.0447
CAGTAATA	0.161
GATTTCGA	0.00717
CGCGCGAA	0.157
CAATCGAC	-0.102
CGGTTGAA	0.101
CTCAACCC	0.00526
AGCCTCGA	-0.0885
GGGTCCAA	0.322
TCTCTCAA	0.14
GGATCTGA	-0.0992
ACATAGTA	0.0458
GAGGGACC	0.0355
CGGAACCA	0.294
TCAACTAA	0.0939
GAATGATC	-0.0614
CCAAAAAA	0.18
CTGCGATC	0.0398
TCCTGAAA	-0.0476
ATTAATTC	0.229
CGGTAGAC	0.0168
ATCATAGA	0.238
ATATAAAT	0.252
AGCCTGGG	-0.159
ATCATAAG	-0.085

Sequence	PBM E-score
GATACTGA	0.0997
ACTAATCG	0.278
GAAATGCA	0.055
GATTGGCA	-0.0954
AGCTTTAG	-0.105
ATAGTGAC	-0.0527
ATAATACC	0.171
CGCTTACG	-0.284
ATCCTGAA	0.125
CCCACCCC	0.177
GTTAGGCA	-0.146
CGAAGCGC	-0.0339
CAAATGCC	-0.0811
CTCGTTGC	0.212
CTCACAAC	0.206
CAAGAGAG	-0.0197
CAGGCCAC	-0.141
TATACTGA	0.261
GCGAACAA	0.322
GCGCAGAC	0.0533
GGTCTTAA	-0.301
CAGGTCAC	-0.271
GATACATC	0.134
AACTACTG	0.0512
ATGACAAG	0.142

Sequence	PBM E-score
AAATATTA	0.247
AGGGGGTC	-0.163
ATCTAACC	0.0422
GACTACGC	-0.187
TCTCAACA	0.0641
AACGGCAC	-0.244
ACATTAAA	0.143
GCCTGTAA	-0.225
ATATTATG	0.304
GCCGCAAA	0.157
CGTGCCAA	-0.033
CCGGACAA	0.058
GGACCACC	0.0365
GCTCGACC	-0.0125
AACTCAAG	-0.0395
CCTTTCCG	-0.116
CATCAGCG	-0.213
CCGACGAC	0.00776
CCGCTAAA	0.0162
AACTTTGT	0.251
GTGACAAC	0.112
CCCGCATA	0.168
AATATTAA	0.295
AAAAACCA	0.112
CAAACCAC	-0.00637

Sequence	PBM E-score
AAGGGACA	0.137
ACAATACA	0.148
ACCCTTAA	0.152
AAGCTACT	0.0546
CTATTATA	0.0933
AATATTCG	0.177
AGCTACTA	0.0519
CATTGGTA	0.0651
TAGAACAA	-0.00331
CACGCGCA	-0.0169
CTTTGTTC	0.0376
CTCTTTTA	-0.0622
GTATGAGA	0.133
GGAGTGAC	0.102
AACAGGGC	0.283
TACACCTA	0.0327
AGCCAGGA	-0.0522
ACAACATC	-0.042
GTATGGCA	0.0816
TAGGACAA	0.049
CAGGGTGC	0.19
AGTCGACT	0.243
GTGTAGCA	-0.149
AGGCGCCG	-0.0298
CTCTAGCC	-0.283

Sequence	PBM E-score
ACGAACGA	0.0396
GATATCGA	0.0243
ATTTCGCA	0.274
CAAAACCC	0.222
ATAAATTG	0.272
ACCCTGAG	0.368
ATAGGTTA	-0.00463
CTAATTGC	0.0943
AGGCCCCT	0.0783
TCACTGCA	0.167
ATTCAGGG	0.367
TAAAATGA	0.254
GTGGATTA	0.0668
ACGACCAT	-0.0998
CCCGCGGA	0.204
ATATGGAG	0.147
CCGCGCCA	-0.00589
GCGCTGGA	0.0138
AATTCCCG	-0.0292
CGCAGTGA	-0.0744
ATGTCCGG	0.0983
AAATCGAG	0.0129
AACAGGGG	0.105
CGCATGCC	0.145
GAAGGAAA	-0.238

Sequence	PBM E-score
CGAGTTTA	0.0171
AGGACCCA	-0.179
GTATGCGA	0.136
CGAGCTGA	0.243
ACAGCGAT	-0.201
AAATATTC	0.127
CTTCGCGA	0.0778
CAGGGCCC	0.42
CGTCCGAG	0.0587
AGTTAAGA	0.0745
GTAAACAC	-0.0176
GAGGCAAC	-0.192
GGCGCTAA	-0.0159
AGGCGCCC	-0.0716
CCAGGGTA	0.304
AGACAGTA	0.0173
ATGCCTGA	-0.126
AGGCGCGC	0.0865
CTTCGATC	-0.00647
CGCCGGAC	0.0155
CTTTCCAA	-0.0143
TATTACCA	0.0363
ACCCGCGT	-0.119
GCAGCATA	0.0385
AAACAAAC	-0.0324

Sequence	PBM E-score
AGTGAAAG	-0.0491
ACCCTGAC	0.334
GATGAACC	-0.0336
CCAGGGTC	0.392
AACATCGG	-0.137
CCAATACG	-0.165
ATGGCCTC	-0.0922
CACCCTTA	0.147
GGACCCGA	0.0929
GACATTGC	-0.0455
AAAGCAGT	0.201
CGCTTGAG	-0.0135
AAACCTCC	-0.115
ATACCCTC	0.0223
ATTAACTA	0.136
TAGCATGA	0.149
AAAAATGA	0.0139
GCATAATA	0.201
CATACATA	0.219
TAAGAACA	0.26
ACTACAGC	-0.271
AGTTTGAA	0.23
AAATGATA	0.225
ACTACTAC	0.0486
ATCTCAAG	0.238

Sequence	PBM E-score
ATGAGACA	0.0867
AAATCCAG	0.196
AAGGTGCG	-0.0555
ACCCTTAT	0.28
GTCAAAAC	0.0485
CAGCTCAC	-0.161
ATTTCCAA	-0.0757
GCTAAGAA	-0.103
ATACAGGC	-0.0144
CTCGATCC	-0.0858
ACCCCCTA	-0.391
CTCTGACC	-0.127
CAAGCGGC	0.0964
AGCAGACT	-0.138
AACTAATA	0.354
CTACTATC	0.247
CAAACGAA	-0.0374
CGATATTA	0.23
ACGAACGC	0.267
CATATAAG	0.0579
AGAGATTA	0.0613
AACTTATG	-0.0218
CGAGGAAC	0.269
GATTAAAA	0.157
AACCCTTC	0.168

Sequence	PBM E-score
ACGATACA	-0.0148
ACGGTTCG	-0.169
AACAGTGA	-0.0365
ATTAACCG	0.107
ACACTACA	0.108
CGGACACG	-0.0788
ACTAGTAA	0.036
CAATTATG	0.0379
GCCGAAAA	0.239
AGAGGAAC	-0.113
AGATACAG	0.136
CACTGAAA	0.0555
GACTAGGA	-0.0424
GGTTCACA	0.103
AGGGACCG	0.231
ATCCGAAG	-0.0314
AAAGTTGG	0.132
AACAATCG	-0.0412
CCATGCAG	0.155
AATCGCGC	0.23
ATATCTTG	0.0388
TAACCGAA	-0.0477
ACGTGAGA	-0.11
AGCAATAT	0.0474
CGGTGAAG	-0.222

Sequence	PBM E-score
AGTTTCAG	-0.0621
GAAATGAA	0.29
CTCATTTC	-0.0953
ATATTCAA	0.244
CAACCGCG	0.271
AAGCAACG	0.161
CTTTCACC	-0.0112
ATATCATA	0.174
AAGATAGC	0.0443
CTCGGCCA	0.104
AGGTGTAC	-0.145
GATGCGGC	-0.094
AATACTAT	0.0268
ATTAAAAA	0.246
AAGGGTCT	0.273
TGCATGCA	0.233
CAGTCACA	-0.0678
TCAAATGA	-0.0989
ACCGCCAC	-0.117
ACCCCCAG	-0.291
TTTATAAA	0.245
ACCTATAC	-0.044
AGGGGACC	0.225
CGAGCGAC	-0.0894
AGTCGACA	0.194

Sequence	PBM E-score
ATTTACTG	0.107
CGACAATC	0.009
AAACGGAT	0.205
GACCCTGA	0.389
CGCCCTAA	-0.171
CAGGGGCG	0.252
AATCGTGT	0.164
AGAACCTC	-0.232
CAAGAACA	0.007
GGTCTACA	-0.0592
CAAAGCAG	0.0557
AGTATATG	0.129
CGATATTC	0.153
ATCTCGCA	0.0354
CATCTCAG	0.23
GTCTCTCA	-0.0103
CAGGTTAA	-0.0788
ATCGTGAA	-0.0316
ATCAGTAA	0.0691
ATACCTTC	-0.0248
CCCGAAAA	0.129
GACAGTAA	0.0902
GCTAGCAA	-0.0969
GGACAAGA	0.159
ATTGGAGG	-0.149

Sequence	PBM E-score
CTCACGCA	0.353
GGATTCGA	-0.0125
GGCAGAAC	0.088
CCCACCCG	0.231
GGAACGCA	0.0954
GTCGCGAC	0.37
CGGGTCTC	-0.0571
CGCGCGCA	0.296
GCAACTAA	0.288
GGACAATA	0.239
ATCTAGAA	-0.0175
CTAAGGAA	0.0506
GGGGCCCA	0.117
ATTGTCGG	0.247
ACCCGCGC	0.229
CGCGCGGA	0.227
ATATATGA	0.0746
AATTAATG	0.182
AATAAAGA	0.0604
TCCCAAAA	0.0584
CCGCCCCG	0.309
GACAGTGC	0.0298
CGACAATA	0.235
AATTCTAG	-0.027
GACTTCGA	-0.106

Sequence	PBM E-score
AACAATAA	0.26
GGAATAAC	0.132
CTGTAGTA	0.245
TCCGGCCA	0.00685
CCGCCAAC	-0.126
ACGAAACA	0.0539
AAAATGCG	0.0104
GAATGAGA	0.114
GGGAGGAC	0.0465
ATATACAA	0.237
AGTTTCAT	0.274
CACCCGAC	-0.0642
GGTAACGA	-0.00769
CATTAGTA	0.112
CAGTTTTC	0.17
GTCCCCAC	-0.178
GCTGAGCA	0.0693
CACGTCCA	-0.177
GTCCCTTA	0.288
ATTTAGTA	0.274
TGCAGAAA	0.104
CATAGTCG	-0.0054
AGTATTAA	0.219
ATAATTAA	0.264
AGCGACCA	-0.0183

Sequence	PBM E-score
CAAGACCG	-0.00525
GGCTGCCA	-0.173
CTTCGTTC	-0.00176
CGGCTTGA	-0.0482
AATATAAA	0.233
ATACATAA	0.0727
AAAGGGCG	0.0812
ACAAGAAT	0.0779
CCCGCGGG	0.278
CGTAATAG	-0.00104
GTTGCCAA	0.0119
AAATTCGA	-0.0488
CGTCGCGA	0.143
AAAGGTCC	0.0985
AAGGCGGG	-0.208
ACTTAGGG	0.0512
CCCGCAAG	-0.15
GGGGCCCC	0.267
GAGGGCAC	-0.111
ATGAATGG	0.339
CGCGCAGC	0.0142
GATCGCGA	0.168
CGGATAAC	0.05
TCATGCAA	0.192
